Source: PubChem BioAssay (Tox21)
Results filed as inconclusive are left out. Active and inactive are the calls of the source. Unless noted, calls follow the shape of the dose curve; as a rule, active = well fitted curve in the direction sought with a large enough effect in the repeat runs; inconclusive = weak or mixed curves; inactive = no such curve, though single readings can be large; an effect the other way counts as inactive or inconclusive.

Columns and labels:
[1] = A CellTox Green Cytotoxicity Assay to monitor cytotoxicity in HepG2 cells - 8 hour (AID 1224890); also: nearly all actives have a fitted effect of over 45% in size; also: potency is read from the fitted curve at half-maximal effect
How it was run: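 HepG2 cells, 600/well, preincubated 5 h with CellTox Green dye, then exposed to Tox21 compounds in DMSO at 37 C for up to 40 h. Dead-cell DNA fluorescence read at the indicated time point.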

[2] = qHTS assay to identify small molecule antagonists of the androgen receptor (AR) signaling pathway using the MDA cell line in the presence of 0.5 nM R1881 - cell viability counter screen (AID 1259242); also: nearly all actives have a fitted effect of over 45% in size; also: potency is read from the fitted curve at half-maximal effect
How it was run: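 MDA-kb2 cells (MMTV-luciferase, AR/GR responsive) were treated with compounds plus 0.5 nM R1881 (final) for 16 hr at 37C, 0% CO2. Viability was then read in the same wells as live-cell protease fluorescence (CellTiter-Fluor, 30 min).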

[3] = biological target: Estrogen receptor (Homo sapiens) (UniProt P03372); assay: qHTS assay to identify small molecule antagonists of the estrogen receptor alpha (ER-alpha) signaling pathway using the BG1 cell line in the presence of 0.1 nM 17-beta-estradiol (AID 1259244); also: nearly all actives have a fitted effect of over 50% in size; also: potency is read from the fitted curve at half-maximal effect
How it was run: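 VM7Luc4E2 cells (endogenous full-length ER-alpha, 4×ERE-luciferase), kept 5 days in phenol red-free, charcoal-stripped FBS medium; 4,000 cells/well. Compounds added with 0.1 nM (final) 17beta-estradiol, 22 hr at 37C; luminescence read with ONE-Glo after 30 min.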

[4] = qHTS assay to identify small molecule HDAC inhibitors (AID 1259364); also: nearly all actives have a fitted effect of over 45% in size; also: potency is read from the fitted curve at half-maximal effect
How it was run: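 Wild-type HCT-116 cells, plated overnight at 37 C, exposed to compounds 2 hr at 37 C; luminogenic HDAC-Glo substrate then added 30 min at room temperature. Luminescence reports relative endogenous class I/II HDAC activity.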

[5] = qHTS assay to identify small molecule HDAC inhibitors - cell viability counter screen (AID 1259365); also: nearly all actives have a fitted effect of over 50% in size; also: potency is read from the fitted curve at half-maximal effect
How it was run: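 HCT-116 wild-type, overnight attachment; 2hr drug exposure, 37C; CellTiter-Glo luminescent ATP readout after 30min RT.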

[6] = qHTS assay to identify small molecule agonists of the sonic hedgehog signaling (Shh) pathway - cell viability counter screen (AID 1259366); also: nearly all actives have a fitted effect of over 50% in size; also: potency is read from the fitted curve at half-maximal effect
How it was run: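 Compounds in DMSO were pin-transferred onto 3T3 Gli1-Luc cells that had settled 4hr; plates then stood 24hr at 37C and 5% CO2. One hour before the end, CellTiter-Fluor was added and fluorescence recorded.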

[7] = qHTS assay to identify small molecule antagonists of the sonic hedgehog signaling (Shh) pathway - cell viability counter screen (AID 1259367); also: nearly all actives have a fitted effect of over 55% in size; also: potency is read from the fitted curve at half-maximal effect
How it was run: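 After a 4 hr settling period, 3T3 Gli1-Luc cells were treated with DMSO-dissolved chemicals and conditioned medium, kept 24 hr at 37C in 5% CO2, and assayed for viability by CellTiter-Fluor fluorescence following 1 hr reagent incubation.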

[8] = qHTS assay to identify small molecule agonists of the sonic hedgehog signaling (Shh) pathway (AID 1259368; calls by dose curve;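 also: NIH/3T3-derived 3T3Gli1-Luc cells carrying a stable Gli1-driven firefly luciferase reporter; series mostly up to about 92 µM; nearly all actives have a fitted effect of over 15% in size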)
How it was run: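 NIH/3T3-derived 3T3Gli1-Luc cells with stably integrated Gli1-driven firefly luciferase, 2,000 cells/well, compounds added after 4 hr. Incubated 24 hr at 37C, 5% CO2; luminescence read after 30 min with luciferase reagent at room temperature.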

[9] = qHTS assay to identify small molecule antagonists of the sonic hedgehog signaling (Shh) pathway (AID 1259369; calls by dose curve; also: nearly all actives have a fitted effect of over 45% in size; also: potency is read from the fitted curve at half-maximal effect)
How it was run: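 NIH/3T3-derived Gli1-Luc reporter cells plated 4 h, dosed with compound, then stimulated with conditioned medium for 24 h at 37 C. Firefly luciferase luminescence read after 30 min with detection reagent at room temperature.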

[10] = biological target: Estrogen receptor beta (Homo sapiens) (UniProt Q92731); assay: qHTS assay to identify small molecule agonists of the estrogen receptor beta (ER-beta) signaling pathway (AID 1259377; active = well fitted activation curve with a large enough effect in the signal ratio in the repeat runs, not every such curve was filed as active; the % refers to the signal ratio)
How it was run: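 qHTS in ER-beta-UAS-bla HEK293T cells: 6 hr settling, then 16 hr compound at 37C, then LiveBLAzer substrate 2 h at RT before fluorescence reading.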

[11] = biological target: Estrogen receptor beta (Homo sapiens) (UniProt Q92731); assay: qHTS assay to identify small molecule antagonists of the estrogen receptor beta (ER-beta) signaling pathway (AID 1259378; active = well fitted inhibition curve with a large enough effect in the signal ratio in the repeat runs, not every such curve was filed as active; the % refers to the signal ratio; also: potency is read from the fitted curve at half-maximal effect)
How it was run: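 ER-beta-UAS-bla HEK293T (GripTite) cells in 2% charcoal-stripped FBS medium were preincubated 6 hr at 37C, dosed with compound, then stimulated with 1 nM E2 (final) for 16 hr; beta-lactamase reporter read by B/G FRET fluorescence after 2 hr substrate loading.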

[12] = qHTS assay to identify small molecule agonists of the androgen receptor (AR) signaling pathway in the presence of an antagonist - cell viability counter screen (AID 1259379); also: nearly all actives have a fitted effect of over 25% in size; also: potency is read from the fitted curve at half-maximal effect
How it was run: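 MDA-kb2 cells (MMTV-luciferase, AR/GR), 3,000/well, 5 h attachment, then 3.0 µM nilutamide (final) and compounds at 15 concentrations. Viability by CellTiter-Fluor fluorescence after 16 h at 37 °C, 0% CO2, in the reporter wells.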

[13] = qHTS assay to identify small molecule agonists of the estrogen receptor beta (ER-beta) signaling pathway - cell viability counter screen (AID 1259380); also: nearly all actives have a fitted effect of over 30% in size; also: potency is read from the fitted curve at half-maximal effect
How it was run: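 ER-beta-UAS-bla HEK293T cells in medium with 2% charcoal-stripped FBS, pre-incubated 6 hr, then treated 16 hr at 37C. Cytotoxicity read in the same wells by CellTiter-Glo luminescence after 30 min at room temperature.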

[14] = qHTS assay to identify small molecule antagonists of the estrogen receptor beta (ER-beta) signaling pathway - cell viability counter screen (AID 1259382); also: nearly all actives have a fitted effect of over 55% in size; also: potency is read from the fitted curve at half-maximal effect
How it was run: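 ER-beta-UAS-bla HEK293T cells in 2% charcoal-stripped FBS medium, treated with compound plus 1 nM 17-beta-estradiol for 16 h at 37C. Viability read by CellTiter-Glo luminescence after 30 min at room temperature in the same wells.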

[15] = qHTS assay to identify small molecule agonists or antagonists of the thyroid stimulating hormone receptor (TSHR) signaling pathway - wild type cell line counter screen (AID 1259384; calls by dose curve)
How it was run: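 Wild-type HEK293 cells were plated 18 h at 37 C/5% CO2, pin-dosed with compound plus Ro20-1724 medium, held 30 min at room temperature, then given cAMP-d2 and anti-cAMP-cryptate; fluorescence was read after 1 h. Fifteen concentrations, triplicate.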

[16] = biological target: Androgen receptor (Homo sapiens) (UniProt P10275); assay: qHTS assay to identify small molecule agonists of the androgen receptor (AR) signaling pathway in the presence of an antagonist (AID 1259381; calls by dose curve; also: nearly all actives have a fitted effect of over 15% in size)
How it was run: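 MDA-kb2 cells carrying MMTV-luciferase (AR/GR responsive), 3,000 cells/well, co-treated with 3.0 uM nilutamide final. Compounds at 15 concentrations, 16 hr at 37C without CO2. Luciferase luminescence read after 30 min with ONE-Glo.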

[17] = biological target: Estrogen receptor (Homo sapiens) (UniProt P03372); assay: qHTS assay to identify small molecule agonists of the estrogen receptor alpha (ER-alpha) signaling pathway in the presence of an antagonist (AID 1259383; calls by dose curve; also: top concentration of the series differs between compounds; nearly all actives have a fitted effect of over 15% in size)
How it was run: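 VM7Luc4E2 cells express endogenous full-length ER-alpha with an ERE-luciferase reporter and were hormone-deprived for 5 days. Compounds at 15 concentrations were added with 10.0nM ICI-182,780 for 22hr at 37C. Luminescence was read with ONE-Glo.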

[18] = qHTS assay to identify small molecule phospholipidosis (PLD) inducers (AID 1259344; active = well fitted curve in the direction sought with a large enough effect; an effect the other way counts as inactive or inconclusive)
How it was run: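 HepG2 cells grown on collagen I take up LipidTOX Red while exposed to compound for 24 h; after fixation they are imaged at 20x and pit metrics are extracted.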

[19] = biological target: Androgen receptor (Homo sapiens) (UniProt P10275); assay: qHTS assay to identify small molecule antagonists of the androgen receptor (AR) signaling pathway using the MDA cell line in the presence of 0.5 nM R1881 (AID 1259243); also: nearly all actives have a fitted effect of over 50% in size; also: potency is read from the fitted curve at half-maximal effect
How it was run: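 MDA-kb2 cells (MMTV-luciferase, responsive to AR and GR) at 3,000/well, rested 5 h at 37C, 0% CO2, then given compounds plus 0.5 nM R1881 (final) for 16 hr. Luciferase read with ONE-Glo after 30 min at room temperature.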

Measured: Potency

Sequence of Estrogen receptor beta (Homo sapiens) (Q92731 whole entry, looked up): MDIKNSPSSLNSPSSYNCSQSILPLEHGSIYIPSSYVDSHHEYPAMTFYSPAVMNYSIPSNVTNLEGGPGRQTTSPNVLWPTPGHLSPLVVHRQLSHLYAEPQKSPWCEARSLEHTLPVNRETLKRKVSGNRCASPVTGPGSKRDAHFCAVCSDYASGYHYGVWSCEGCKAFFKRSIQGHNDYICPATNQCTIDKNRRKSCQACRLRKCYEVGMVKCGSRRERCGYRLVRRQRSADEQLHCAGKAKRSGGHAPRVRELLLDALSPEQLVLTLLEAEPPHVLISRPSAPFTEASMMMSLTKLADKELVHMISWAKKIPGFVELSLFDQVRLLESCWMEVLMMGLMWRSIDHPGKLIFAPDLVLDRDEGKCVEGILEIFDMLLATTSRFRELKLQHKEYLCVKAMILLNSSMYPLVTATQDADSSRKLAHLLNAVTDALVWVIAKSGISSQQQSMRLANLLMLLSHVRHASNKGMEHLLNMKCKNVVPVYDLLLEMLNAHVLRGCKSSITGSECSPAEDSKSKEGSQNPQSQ
Sequence of Androgen receptor (Homo sapiens) (P10275 whole entry, looked up): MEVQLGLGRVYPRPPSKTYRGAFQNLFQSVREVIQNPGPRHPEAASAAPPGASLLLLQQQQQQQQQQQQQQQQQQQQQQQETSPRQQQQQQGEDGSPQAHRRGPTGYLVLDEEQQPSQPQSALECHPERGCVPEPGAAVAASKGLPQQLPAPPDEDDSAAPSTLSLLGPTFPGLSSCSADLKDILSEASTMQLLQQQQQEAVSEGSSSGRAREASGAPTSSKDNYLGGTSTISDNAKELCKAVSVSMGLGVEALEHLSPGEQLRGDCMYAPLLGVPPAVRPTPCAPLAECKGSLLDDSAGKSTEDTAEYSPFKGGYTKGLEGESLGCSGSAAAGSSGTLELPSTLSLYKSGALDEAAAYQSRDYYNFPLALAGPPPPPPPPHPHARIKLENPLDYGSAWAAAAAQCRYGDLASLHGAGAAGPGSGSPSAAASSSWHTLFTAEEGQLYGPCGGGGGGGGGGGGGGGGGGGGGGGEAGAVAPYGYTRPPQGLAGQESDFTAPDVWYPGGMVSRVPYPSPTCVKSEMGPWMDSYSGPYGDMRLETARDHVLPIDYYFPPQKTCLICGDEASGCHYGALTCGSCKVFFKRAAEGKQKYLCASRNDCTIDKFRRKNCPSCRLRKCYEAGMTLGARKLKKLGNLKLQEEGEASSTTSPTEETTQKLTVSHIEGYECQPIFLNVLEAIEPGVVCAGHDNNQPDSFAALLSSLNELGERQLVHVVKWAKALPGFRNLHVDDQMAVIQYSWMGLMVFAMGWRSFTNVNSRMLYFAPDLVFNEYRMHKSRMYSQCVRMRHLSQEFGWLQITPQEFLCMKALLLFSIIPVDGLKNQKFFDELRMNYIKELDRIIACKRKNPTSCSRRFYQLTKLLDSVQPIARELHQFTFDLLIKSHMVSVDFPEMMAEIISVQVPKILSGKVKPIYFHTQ
Sequence of Estrogen receptor (Homo sapiens) (P03372 whole entry, looked up): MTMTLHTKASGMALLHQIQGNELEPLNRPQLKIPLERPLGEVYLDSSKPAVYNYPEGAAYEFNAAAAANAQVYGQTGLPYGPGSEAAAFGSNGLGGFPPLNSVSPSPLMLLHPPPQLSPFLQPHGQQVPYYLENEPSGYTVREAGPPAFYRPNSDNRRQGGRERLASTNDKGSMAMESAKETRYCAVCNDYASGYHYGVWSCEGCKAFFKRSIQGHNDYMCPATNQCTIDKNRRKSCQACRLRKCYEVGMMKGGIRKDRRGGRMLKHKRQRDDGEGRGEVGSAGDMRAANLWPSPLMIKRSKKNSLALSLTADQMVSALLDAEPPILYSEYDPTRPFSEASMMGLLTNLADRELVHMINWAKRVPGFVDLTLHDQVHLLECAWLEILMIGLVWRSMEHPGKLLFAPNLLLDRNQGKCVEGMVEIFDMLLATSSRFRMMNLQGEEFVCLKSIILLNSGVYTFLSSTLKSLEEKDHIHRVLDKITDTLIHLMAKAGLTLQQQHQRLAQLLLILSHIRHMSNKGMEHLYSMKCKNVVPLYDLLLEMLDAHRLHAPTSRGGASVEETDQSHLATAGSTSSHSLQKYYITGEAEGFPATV

CCCN(CC1CC1)c1c([N+](=O)[O-])cc(C(F)(F)F)cc1[N+](=O)[O-]
not listed: [16] | [17] | [18] | [19]
inactive: all other assays above

CCCCC(CC)COP(=O)(Oc1ccccc1)Oc1ccccc1 (stereo not given)
not listed: [11] | [13] | [17] | [18] | [19]
inactive: all other assays above

CC(=O)C(C)(C)C
not listed: [16] | [18] | [19]
inactive: all other assays above

COCC(C)N(C(=O)CCl)c1c(C)csc1C (stereo not given)
active: [9] 30.6 µM
not listed: [7] | [8] | [11] | [15] | [16] | [19]
inactive: all other assays above

IC(I)=C(I)I
inactive: [4] | [5] | [8] | [16] | [17] | [15]
active: [1] 38.9 µM | [2] 61.1 µM | [19] 15.4 µM | [3] 27.3 µM | [6] 7.7 µM | [7] 17.2 µM | [9] 2.73 µM | [12] 27.3 µM | [13] 21.7 µM | [14] 21.7 µM

CN1[C@@H]2CC[C@H]1CC(OC(=O)c1cc(Cl)cc(Cl)c1)C2 (stereo not given in full)
active: [13] 26.6 µM
not listed: [6] | [7] | [9] | [16] | [18] | [19]
inactive: all other assays above

CC(Cl)Cl
not listed: [7] | [9] | [16] | [17] | [18] | [19]
inactive: all other assays above

O=C(C(Cl)(Cl)Cl)C(Cl)(Cl)Cl
not listed: [10] | [11] | [15] | [18]
inactive: all other assays above

Nc1ccc(N=Nc2ccc(-c3ccc(N=Nc4c(S(=O)(=O)O)cc5cc(S(=O)(=O)O)c(N=Nc6ccccc6)c(O)c5c4N)cc3)cc2)c(N)c1
inactive: [1] | [2] | [3] | [8] | [10] | [14] | [17]
active: [4] 15.7 µM | [5] 17.6 µM | [6] 17.6 µM | [7] 19.7 µM | [12] 17.6 µM

CCOP(=S)(OCC)SCn1nnc2ccccc2c1=O
active: [3] 48.6 µM | [11] 68.6 µM
not listed: [9] | [12] | [16] | [17] | [18] | [19]
inactive: all other assays above

CCCN(CCC)c1c([N+](=O)[O-])cc(S(C)(=O)=O)cc1[N+](=O)[O-]
not listed: [9] | [11] | [12] | [15] | [16] | [18] | [19]
inactive: all other assays above

O=[N+]([O-])c1ccccc1CCl
not listed: [16] | [18] | [19]
inactive: all other assays above

NC(=O)C(Cl)(Cl)Cl
not listed: [7] | [8] | [9] | [10] | [16] | [18] | [19]
inactive: all other assays above

CNP(=O)(OC)Oc1ccc(C(C)(C)C)cc1Cl (stereo not given)
active: [9] 27.3 µM
not listed: [10] | [11] | [12] | [16] | [18] | [19]
inactive: all other assays above

N#CCc1ccccc1
not listed: [9] | [16] | [18] | [19]
inactive: all other assays above

BrCCCCBr
not listed: [10] | [11] | [12] | [16] | [17] | [18] | [19]
inactive: all other assays above

CCCCCCC#N
not listed: [8] | [16] | [18] | [19]
inactive: all other assays above

COC(=O)C(Br)CBr (stereo not given)
not listed: [15] | [16] | [17] | [18] | [19]
inactive: all other assays above

Cc1ccc(N)cc1C
not listed: [16] | [18] | [19]
inactive: all other assays above
